Assay outcomes (PubChem)
a7 integrin act: qHTS for Activators of Integrin-Mediated Alleviation for Muscular Dystrophy; Potency, µM (series often up to 38.3 µM), inactives show top-dose activation, actives largely listed as activators; AID 624291, 2012; 0.064% of 350,000 active; alpha7betagal myoblasts, beta-gal FDG fluorescence, 48 h;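 also: potency is read from the fitted curve at half-maximal effect; 100% = response of the positive control SU9516; nearly all actives have a fitted effect of over 60% in size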
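Alpha7betagal+/- myoblasts (passage 13) were plated 16-24 hr, then exposed to compounds (1:260 dilution of DMSO stock) for 48 hours at 37C. After MPER lysis, β-galactosidase reporter activity was read as FDG fluorescence (ex 480/em 540) after 30 minutes.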
IL-2 act: qHTS of IL-2 Activators; AID 652025, 2013; IL-2 activation reporter assay, cell-based qHTS; stimulated with anti-CD3/CD4/CD28 beads; in transgenic mouse T cells; activation, % (series mostly up to about 46 µM); 0.065% of 360,000 active; in the data active = activation above about 50%; inconclusive = mostly about 30% to 49%; also: 0% is about no effect
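Unstimulated transgenic mouse T cells preincubated 60 min with compound, then stimulated with anti-CD3/anti-CD4-coated beads plus anti-CD28 for 18 h at 37 degrees C. IL-2 response read as EGFP and DsRed fluorescence by plate cytometry.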
BRCA1 expr up: qHTS Assay to Identify Small Molecule Activators of BRCA1 Expression; 1.1% of 380,000 active; MCF7-BRCA1-FFLuc reporter, luminescence, 48 h; response scale: scaled: vehicle 0%, 10 µM genistein 100%; Potency, µM (top dose mostly 46.1 µM), for inactives: at the highest dose activation, hits mostly activators; also: potency is read from the fitted curve at half-maximal effect; nearly all actives have a fitted effect of over 80% in size
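Using MCF7 cells harboring a BRCA1 firefly luciferase reporter, plated 2 h before compound pinning, the screen measured luminescence after 48 h incubation. Responses were normalized to DMSO and 10 microM genistein, then fitted for concentration-effect.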
Anesthetic bind: qHTS Assay for Identification of Novel General Anesthetics. apoferritin/1-aminoanthracene competitive binding, fluorescence. 0.074% of 350,000 active. Potency, µM (doses to about 77.5 µM), for inactives: at the highest dose activity change, negative = displacement, actives largely listed as inhibitors. AID 485281, 2010. Ferritin light chain (Equus caballus), P02791; also: potency is read from the fitted curve at half-maximal effect; % is scaled to controls: 0 for no effect and ±100 for the full control effect; nearly all actives have a fitted effect of over 20% in size
Target sequence (P02791 2-175 limits assumed): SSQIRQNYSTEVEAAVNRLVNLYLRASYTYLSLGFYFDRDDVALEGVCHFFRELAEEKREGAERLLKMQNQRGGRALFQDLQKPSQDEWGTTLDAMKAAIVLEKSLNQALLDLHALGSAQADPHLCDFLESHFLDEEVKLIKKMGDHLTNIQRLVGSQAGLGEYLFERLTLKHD
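Probe: 1-aminoanthracene (50% saturated, PBS). Protein: horse-spleen apoferritin, 10 uM. Incubation: 10 min, room temperature. Detection: 380 nm excitation, 535 nm emission. Analysis: normalized response, four-parameter Hill.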
PKM2 act: qHTS Assay for Activators of Human Muscle isoform 2 Pyruvate Kinase | Potency, µM (top dose mostly 57.5 µM), without a hit: at the highest dose activation, hits mostly activators | 0.34% of 260,000 active | purified PKM2, Kinase-Glo ATP luminescence, activation; response scale: 0% is enzyme alone, no compound; also: potency is read from the fitted curve at half-maximal effect; % is scaled to controls: 0 for no effect and ±100 for the full control effect; nearly all actives have a fitted effect of over 55% in size
Target sequence (P14618 whole entry, looked up, canonical isoform): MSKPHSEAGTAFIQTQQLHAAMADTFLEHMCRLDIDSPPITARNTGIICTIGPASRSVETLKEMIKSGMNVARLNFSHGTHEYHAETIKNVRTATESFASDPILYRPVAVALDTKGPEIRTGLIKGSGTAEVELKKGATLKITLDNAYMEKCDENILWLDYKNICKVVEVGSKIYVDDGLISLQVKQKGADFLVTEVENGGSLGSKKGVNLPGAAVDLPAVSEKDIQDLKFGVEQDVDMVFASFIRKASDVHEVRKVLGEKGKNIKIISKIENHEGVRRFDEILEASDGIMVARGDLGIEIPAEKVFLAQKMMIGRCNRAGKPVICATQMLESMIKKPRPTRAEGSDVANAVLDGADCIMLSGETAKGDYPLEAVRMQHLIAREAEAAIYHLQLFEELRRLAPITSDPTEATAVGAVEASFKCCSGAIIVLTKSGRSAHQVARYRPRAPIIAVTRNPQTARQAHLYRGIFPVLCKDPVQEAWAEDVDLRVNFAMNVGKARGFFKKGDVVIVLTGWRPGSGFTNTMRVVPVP
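ATP formation by purified human PK-M2, quantified via coupled luciferase luminescence after 1 h at room temperature with 0.1 mM ADP and 0.5 mM PEP final.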
The depositor's hits bear a star; ? = inconclusive; nt = no result given; ! = a repeat was not active; [ ] = remark or other dose. A selection: hits, their analogues and other compounds. The true share with any hit is near 1.3%. Unless noted, calls follow the shape of the dose curve; as a rule, active = well fitted curve in the direction sought with a large enough effect; inconclusive = small, poorly fitted or top-dose-only effect, or another doubt; inactive = no such curve, though single readings can be large; an effect the other way counts as inactive or inconclusive.

SMILES	a7 integrin act	IL-2 act	BRCA1 expr up	Anesthetic bind	PKM2 act
CN(C)c1ccc(C(CNC(=O)c2ccccc2)N2CCc3ccccc32)cc1 (stereo not given)	nt	nt	nt	57%	nt
CCN(CC)c1ccc2nc3c4ccccc4c(=O)cc-3oc2c1	5%	-6	0.89µM*	1%	nt
CC1(C)CC(=O)c2c(noc2-c2ccccc2)C1	-11%	-1	47%	10µM*	6%
COc1ccc(OC)c(/C=C/c2c3ccccc3cc[n+]2C)c1	nt	nt	-72%	nt	nt
Cc1cc(C)n(-c2nnc3c4ccccc4n(C)c3n2)n1	-7%	4	1.4µM*	-7%	-7%
Cc1cc(NC(=O)c2ccc(NC(=O)C3CCCO3)cc2)ccc1Br (stereo not given)	13%	1	1.1µM*	-8%	nt
COc1ccccc1/C=C/c1nc2ccccc2[nH]1	nt	nt	0%	nt	nt
Cc1ccccc1Nc1nc2ccccc2s1	-3%	-1	3.5µM*	?	-2%
CC(N)COC(=O)C(CCCCN)NC(=O)Cc1c(-c2ccc3ccccc3c2)[nH]c2c1ccc1ccccc12 (stereo not given)	nt	nt	nt	3%	nt
Cc1cc2oc(=O)sc2cc1NS(=O)(=O)c1cccc2cccnc12	6%	-5	-19%	7%	32µM*
Cc1ccc2cccc(NC(=O)COc3ccccc3Cl)c2n1	nt	nt	-32%	36%	nt
O=C(NCc1ccco1)/C(=C\c1cccs1)NC(=O)c1ccco1	?	-1	15%	-5%	28µM*
Cc1ccccc1CNC(=O)Nc1ccc(Cl)cc1	12%	-1	7.1µM*	-16%	0%
Cc1nc2ccc(NC(=O)Cc3ccsc3)cc2s1	1%	1	11µM*	-4%	-2%
CCC(C)c1ccc(S(=O)(=O)N2CCN(C(=O)COc3ccc4c(C)cc(=O)oc4c3)CC2)cc1 (stereo not given)	6%	0	-29%	?	1%
CC(=O)Cc1nsc(Nc2ccc(Cl)cc2)n1	-1%	1	10µM*	-18%	8%
O=C(N/N=C/c1ccc2c(c1)OCO2)C1CC1	27%	-5	7.9µM*	-14%	-2%
COc1cccc(NCc2nnc(SC(C(=O)N(C)C)c3ccccc3)n2C2CCCCC2)c1 (stereo not given)	nt	nt	-7%	nt	nt
CCc1cccc(CC)c1NC(=S)NCCc1ccc(O)c(O)c1	5%	0	-30%	-5%	22µM*
COc1ccc(C2c3c(ncn(CCCO)c3=N)Oc3ccc4ccccc4c32)cc1OC (stereo not given)	-65%	-5	-77%	-7%	-4%
O=C(NCc1ccccn1)Nc1cccc(Cl)c1Cl	40%	1	10µM*	-7%	-1%
CSCc1ccc(C(=O)Nc2cccc(C)c2C)cc1	-9%	-1	11µM*	2%	-3%
O=C(NCCc1ccccc1)c1ccc2c(c1)N(Cc1ccccc1Cl)C(=O)c1ccccc1S2	nt	nt	nt	4%	nt
Cc1c(C(=S)Nc2ccccc2)cnn1-c1ccccc1	15%	-4	7.9µM*	-19%	0%
O=C1NC(=O)c2cc(Br)cc3cccc1c23	5%	-1	43%	-7%	5%
SMILES	a7 integrin act	IL-2 act	BRCA1 expr up	Anesthetic bind	PKM2 act
O=c1cc(-c2ccc3c(c2)OCO3)oc2ccccc12	25%	0	34%	-3%	6%
CCN1C(=O)[C@H]2[C@H]3[C@H](O)[C@H](O)C/C(=N/O[C@@H](C)CN4CCCc5nc(C)c(C)cc54)[C@@H]3CC[C@@H]2C1=O	nt	nt	nt	10%[15.3 µM]	nt
C=C(C)Cn1cnc2c(oc3nc4c(cc32)CCCC4)c1=O	-24%	0	5.6µM*	-6%	-7%
N#CC(C(=O)c1ccco1)c1ccccn1 (stereo not given)	2%	0	14µM*	0%	2%
COc1ccc(C)cc1-n1nnnc1SCn1nnc2ccccc2c1=O	-52%	-2	-66%	-19%	?
OCc1cn(-c2ccccc2)nc1-c1cc2ccccc2o1	-8%	-2	2.5µM*	-7%	2%
COC(=O)c1ccccc1NC(=O)COc1ccccc1C(=O)Nc1ccccc1	nt	nt	0%	nt	nt
CN(C)/C=C/C(=O)c1ccc(F)cc1	-9%[7.66 µM]	-2	8%	?	8%
Nc1ccc(C(=O)OCC(=O)N2CCOCC2)cc1[N+](=O)[O-]	2%	-3	11µM*	-15%	-1%
CCN(N=O)c1ccc(/C=C2\C=Cc3ccccc32)cc1	nt	nt	15%	nt	nt
Fc1cccc(CSc2ccc(-c3ccco3)nn2)c1	-8%	0	?	?	-3%
COc1ccc(CNc2ccc3cc(S(=O)(=O)N4CCCCC4)ccc3n2)cc1	nt	nt	nt	125%	nt
Cc1ccc(OCC(=O)N2CCCCC2)c(Br)c1	26%	0	11µM*	-2%	0%
Cc1oc2ccc(O)c(CN(C)Cc3ccccc3)c2c1C(=O)Nc1ccccc1	nt	nt	nt	-15%	nt
O=C(COc1ccccc1C(=O)Nc1ccccc1)Nc1ccccc1Cl	nt	nt	-51%	nt	nt
COc1ccc(OCc2cc(C(=O)NC(C)Cc3cnccn3)no2)c(Cl)c1 (stereo not given)	30%	-3	11µM*	-8%	nt
CCOc1cc(/C=N/NC(=O)Nc2ccccc2)ccc1O	-28%	4	11µM*	-6%	-5%
N/C(=N\OC(=O)c1ccncc1)c1cccc([N+](=O)[O-])c1	-4%	-3	7.9µM*	-4%	0%
N#C/C(=N\Nc1ccccc1)C(=N)N1CCCCCC1	-20%	0	2.5µM*	-11%	-11%
COC(C1CCCCC1)C(C)C(OCc1cccc(Br)c1)C(C)CO (stereo not given)	nt	nt	nt	-11%[15.3 µM]	nt
CC(C)c1ccc(N2C=Nc3ccc(C(C)C)cc3C2)cc1	-13%	-2	-1%	-17%	6%
NC(=O)c1c(NC(=O)c2cnccn2)sc2c1CCCC2	5%	1	7.9µM*	-13%	-4%
COc1ccc(-c2noc(CCC(=O)Nc3cccnc3)n2)cc1	2%	0	2%	-3%	nt
O=C(CC(Nc1ccccc1)C(=O)O)c1ccccc1 (stereo not given)	-33%	-1	11µM*	?	5%
Cn1c(SCC(=O)c2ccccc2)nnc1-c1ccccn1	2%	0	11µM*	-7%	-2%
